Screens deposited in PubChem by National Center for Advancing Translational Sciences (NCATS).
CHX counter: affects cycloheximide protein synthesis inhibition readout, counter-screen; cell reporter, cycloheximide protein synthesis inhibition counterscreen; actives 12% (n = 300,000); max response, %; in the data active = max response mostly above about 13%, no sharp cut-off; inactive = mostly below about 14%; also: read at 38.3 µM for the half of the compounds with a filed dose; 0% is about no effect
Pf growth 96h: P. falciparum growth inhibition at 96 hour, primary screen for plastid delayed-death inhibitors | P. falciparum luciferase reporter growth, 96 h | Potency, µM (series often up to 28.7 µM), inactives show at the highest dose activity change, negative = inhibition, usual class: inhibitors | actives 6.9% (n = 320,000); also: potency is read from the fitted curve at half-maximal effect; % is scaled to controls: 0 for no effect and ±100 for the full control effect
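Compounds incubated with erythrocytes infected by luciferase-expressing P. falciparum (2% hematocrit, 0.05% parasitemia final) for 96 hours, 37 C in 5% CO2. Growth inhibition scored as decreased luciferase luminescence.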
Pf growth 48h: P. falciparum growth inhibition at 48 hours (one generation); P. falciparum luciferase growth in erythrocytes, 48 h; Potency, µM (series often up to 28.7 µM), inactives show at the top dose activity change, negative = inhibition, most hits filed as inhibitors; actives 5.9% (n = 310,000); AID 504832; also: potency is read from the fitted curve at half-maximal effect; % is scaled to controls: 0 for no effect and ±100 for the full control effect
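Erythrocytes infected with P. falciparum carrying an integrated firefly luciferase reporter (2% hematocrit, 0.1% parasitemia final) were exposed to compounds in RPMI 1640 with 0.5% Albumax at 37 C, 5% CO2. Growth inhibition was scored as reduced luminescence.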
Shiga inhibitor: Shiga toxin inhibition | actives 9.2% (n = 290,000) | Vero cells, Shiga toxin protein synthesis inhibition reporter | inhibition, % at 38.7 µM | AID 2315; in the data active = inhibition mostly above about 28%, no sharp cut-off; inactive = mostly below about 43%; also: 0% is about no effect
NS1 function inh: blocks influenza NS1 protein function | Potency, µM (doses to about 46.1 µM), inactives show at the top dose activity, positive = more growth | actives 0.4% (n = 270,000) | AID 2326; calls by dose curve; also: potency is read from the fitted curve at half-maximal effect; actives are rising curves; nearly all actives have a fitted effect of over 50% in size
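S. cerevisiae expressing influenza A NS1, grown in glucose, washed, then diluted 1:100 into pH 6.0 -URA galactose medium with 23 nl compound. Growth recovery read as OD600; NS1-free strain serves as control.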
Starred values were filed as active, the others as inactive; ? = inconclusive; nt = not tested or not shown; [ ] = another dose, or the depositor's remark. A selection: hits, their analogues and other compounds. The true share with any hit is near 21%. Unless noted, calls follow the shape of the dose curve; as a rule, active = well fitted inhibition curve with a large enough effect; inconclusive = small, poorly fitted or top-dose-only effect, or another doubt; inactive = no such curve, though single readings can be large or run the other way.

SMILES	CHX counter	Pf growth 96h	Pf growth 48h	Shiga inhibitor	NS1 function inh
CCOC(=O)C1(Cc2ccccc2C(F)(F)F)CCN(C2CCN(C(C)=O)CC2)CC1	-4	?	9.3µM*	-10	-2%
COc1ccc(NC(=O)c2cccnn2)cc1	24*	?	92%	29*	1%
O=C(Nc1ccsc1C(=O)NC1CC1)c1ccccc1	9	0%	-6%	-3	-16%
COc1ccc(C(=O)/C=C/Nc2ccc(S(=O)(=O)Nc3cc(OC)nc(OC)n3)cc2)c(OC)c1	-3	36%	1.7µM*	2	5%
CCOC(=O)N1CCC(NC(=O)c2ccc3c(c2)N(Cc2ccccc2)CCS3)CC1	3	?	nt	9	10%
O=C(Cc1cccs1)N/N=C/C=C\c1ccco1	12	180%	41%	-3	8%
COc1ccc(NC(=O)CN2CCC(Cc3ccccc3)CC2)cc1S(=O)(=O)N1CCOCC1	1	?	-12%	-5	-10%
O=C(N/N=C/c1cccs1)c1ccc2ccccc2c1	54*	20%	-11%	109*	-44%
COC(=O)c1ccc(C2c3[nH]c4ccccc4c3C[C@H]3C(=O)N(C4CCN(Cc5ccccc5)CC4)CC(=O)N23)cc1 (stereo partly specified)	3	3.3µM*	4.7µM*	-4	6%
CCN(CC)C(=S)SCC(=O)c1ccccc1	62*	133%	221%	68*	-2%
COCCCNC(=O)Cn1c(=O)n(CCCCCC(=O)NCc2ccc3c(c2)OCO3)c(=O)c2sccc21	-1	35%	?	-4	nt
O=C(COC(=O)c1ccccc1SCC(=O)N1CCCC1)Nc1ccccc1	17*	?	112%	43	-4%
NC1=C([N+](=O)[O-])C(c2ccc(F)cc2)C2=C(CCCC2=O)O1 (stereo unspecified)	-3	-3%	-19%	-13	-2%
COc1ccc(C(=O)c2coc3ccc(OC(C)=O)cc23)cc1	27*	153%	212%	72*	-3%
CCOC(=O)c1c(-c2ccccc2)nc2ccc(C)cn12	45*	431%	219%	123*	-178%
Cc1nnc2sc(SCC(=O)Nc3nccs3)nn2c1=O	2	1.7µM*	?	-1	?
O=C(C1CCN(c2nnc(-n3cccc3)s2)CC1)N1CCN(Cc2ccc3c(c2)OCO3)CC1	3	1.5µM*	?	-2	-30%
CCOc1ccccc1C1CC(=O)NC(SCC)=C1C#N (stereo unspecified)	-2	nt	-10%	14	2%
COc1ccccc1CN1C[C@@H]2C[C@@H](C3=Cc4cccc(OC)c4OC3)N3CCC[C@@]23C1=O	-1	15%	4.7µM*	2	-4%
Cc1ccc2nc(NC(=O)CN3C(=O)NC4(CCCC4)C3=O)sc2c1	nt	17%	0%	nt	nt
CCOC(=O)c1ccc2c(c1)sc(=NC(=O)c1ccco1)n2CCOC	6	2%	12%	14	-8%
COc1ccc(S(=O)(=O)N/N=C/c2ccc(OCCN3CCOCC3)c(OC)c2)cc1	20*	-1%	29%	34	6%
CCc1cc(CNC(=O)c2ccc3nc(Cc4ccc(OC)c(OC)c4)oc3c2)on1	33	19%	?	22	-11%
O=C(O)CC1SC(=Nc2cccc(C(F)(F)F)c2)NC1=O (stereo unspecified)	-2	2.9µM*	nt	-11	-11%
Cc1ccc2c(c1)C1CN(C)CCC1N2C(=O)Nc1cccc(Cl)c1 (stereo unspecified)	24	?	?	8	-31%
SMILES	CHX counter	Pf growth 96h	Pf growth 48h	Shiga inhibitor	NS1 function inh
O=C(Nc1ccc(O)c(-c2nc3ccccc3o2)c1)C1(c2ccc(Cl)cc2)CCCC1	14	?	2.3µM*	8	-13%
O=C(Cc1ccc(-n2c(=O)c3sccc3n(CC(=O)Nc3ccccc3F)c2=O)cc1)NCc1ccco1	-3	170%	?	20	nt
CCOc1ccc2nc(N3CCC(C(=O)N4CCN(c5ncccn5)CC4)CC3)sc2c1	26*	?	-2%	39	-53%
CC(C)c1ccc(NC(=S)NCc2cccs2)cc1	21	?	nt	31	-32%
Cc1cc(-c2csc(N)n2)c(C)n1C	6	10µM*	nt	24	19%
COc1ccccc1/C=C/C=N/NC(=O)Cc1cccs1	42*	5%	10%	73*	19%
CC(C)(O)C#Cc1ccc(CN2CCN(CCc3ccccc3)C(CCO)C2)s1 (stereo unspecified)	0	-18%	?	-13	4%
CN1CCC(=NNC(=O)c2cc(-c3ccc(Cl)cc3)n[nH]2)CC1	11	2%	-11%	13	7%
